An excerpt weighted towards active compounds, which were near 8.1% of everything screened.
MCF10A rerep = inducers of DNA re-replication in MCF 10A breast cells; Potency, µM (series often up to 46.1 µM), most hits filed as activators; actives 2.9% (n = 350,000); MCF 10A DNA re-replication, Hoechst nuclear intensity, 48 h; also: nearly all actives have a fitted effect of over 50% in size
KB-V1 cytotox = KB-V1 MDR subline cytotoxicity; KB-V1 MDR cells viability, CellTiter-Glo, 72 h; Potency, µM (titrated, usually from 46.1 µM), hits mostly cytotoxic; actives 3.4% (n = 400,000); AID 1347076; also: nearly all actives have a fitted effect of over 60% in size
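KB-V1 cells (P-gp-expressing MDR subline of KB-3-1) in phenol-red-free DMEM with 10% FBS were exposed to library compounds over a concentration series for 72 h at 37 degrees C. Viability read by CellTiter-Glo luminescence; concentration-effect curves fitted after normalization.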
SW480 rerep = DNA re-replication induction in SW480 cells | SW480 DNA re-replication, Hoechst DNA content imaging, 48 h | actives 1.8% (n = 340,000) | Potency, µM (titrated, usually from 46.1 µM), most hits filed as activators; also: nearly all actives have a fitted effect of over 55% in size
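SW480 cells exposed to compounds for 48 hr at 37 C, 5% CO2, then Hoechst-stained 40 min. Nuclear DNA content imaged by fluorescence scanning (405 nm excitation, 500-530 nm emission); re-replication scored as increased high-intensity nuclei.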
ELG1 repair inh = inhibitors of ELG1-dependent DNA repair in HEK293T cells; HEK293T ELG1-luciferase reporter, luminescence, 16 h; DNA damage induced by 5-fluorouridine; actives 2.3% (n = 330,000); Potency, µM (doses to about 46.1 µM), hits mostly inhibitors; also: nearly all actives have a fitted effect of over 55% in size
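5-Fluorouridine DNA damage + compound/DMSO, 2,000 cells/well, 16 h, 37 °C/5% CO2. ONE-Glo, 30 min RT, luminescence. Readout = decrease in reporter signal.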
KB-3-1 tox = KB-3-1 parental cell cytotoxicity; Potency, µM (titrated, usually from 46.1 µM), actives largely listed as cytotoxic; actives 1.4% (n = 400,000); KB-3-1 viability, CellTiter-Glo ATP luminescence, 72 h; AID 1347075; also: nearly all actives have a fitted effect of over 60% in size
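Using CellTiter-Glo luminescence, growth of non-resistant KB-3-1 adenocarcinoma cells is assessed 72 h after pin-tool compound addition at 37 °C. Normalized responses across the concentration series yield fitted curves.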
Large screens that a line does not name were inactive; ! = not confirmed by another sample. Calls follow the shape of the dose curve; as a rule, active = well fitted curve in the direction sought with a large enough effect; inconclusive = small, poorly fitted or top-dose-only effect, or another doubt; inactive = no such curve, though single readings can be large; an effect the other way counts as inactive or inconclusive.

CCOC(=O)C1C(=O)N(C)C2(C)CC1c1cc(OC)ccc1O2 (configuration not stated)	none
[Hg+][c]1ccccc1	KB-V1 cytotox inconclusive, SW480 rerep 11µM, KB-3-1 tox inconclusive (no result: ELG1 repair inh)
O=[N+]([O-])c1cc(I)c(O)c(I)c1	MCF10A rerep inconclusive (no result: KB-V1 cytotox, ELG1 repair inh, KB-3-1 tox)
C=CCSc1nnc(NC(=O)c2ccc(Cl)nc2)s1	ELG1 repair inh inconclusive
Cc1ccc(OCC(=O)N2CCN(C3CCC(c4ccccc4)CC3)CC2)cc1 (configuration not stated)	MCF10A rerep 13µM, KB-V1 cytotox inconclusive
CCCCCCn1c(=O)c(C(=O)Nc2nnc(C)s2)c(O)c2ccccc21	none (no result: MCF10A rerep, KB-V1 cytotox, SW480 rerep, KB-3-1 tox)
Cc1oc(-c2ccccc2Cl)nc1CN1C(=O)CN=C(c2ccccc2)c2cc(Cl)ccc21	none (no result: MCF10A rerep, SW480 rerep, ELG1 repair inh)
CCCCCn1c(=O)c(C(=O)NCc2ccco2)c(O)c2ccccc21	KB-V1 cytotox 21µM
CNc1ccc(C(=O)CC(O)CCC(C)C2OC(=O)CC(O)CC(=O)CC(O)CC(O)CC(O)CC(O)CC3(O)CC(O)C(C(=O)OC)C(CC(O[C@@H]4OC(C)C(O)C(N)C4O)/C=C/C=C/C=C/C=C/C=C/C=C/C=C/C2C)O3)cc1 (some centres not stated)	none (no result: KB-V1 cytotox, ELG1 repair inh, KB-3-1 tox)
CCOC(=O)[C@]12Cc3c(cc(OC)c(OC)c3OC)[C@H]1N(C1CCCCC1)C(=O)c1ccccc12	KB-V1 cytotox inconclusive, KB-3-1 tox 3.3µM (no result: MCF10A rerep, SW480 rerep, ELG1 repair inh)
CCOC(=O)/C=C(C)/C=C/CC(C)CCCC(C)C (configuration not stated)	none (no result: KB-V1 cytotox, ELG1 repair inh, KB-3-1 tox)
O=C(c1ccc2c(c1)ncn2C1CCCCC1)N1CCC2(CC1)OCCO2	MCF10A rerep 13µM, KB-V1 cytotox 9.2µM, SW480 rerep 12µM, KB-3-1 tox inconclusive
FC(F)OC(F)(F)C(F)Cl (configuration not stated)	none (no result: KB-V1 cytotox, ELG1 repair inh, KB-3-1 tox)
c1ccc(CCn2nnnc2CN2CCC(n3nnc4ccccc43)CC2)cc1	KB-V1 cytotox 5.8µM
Cc1ccc(N2C(=O)NC(=O)/C(=C\C=C\c3ccco3)C2=O)cc1	MCF10A rerep 7.3µM, SW480 rerep inconclusive, ELG1 repair inh inconclusive, KB-3-1 tox inconclusive
Cc1cccc(C2CC(=O)Oc3c2c(=O)oc2ccccc32)c1 (configuration not stated)	none (no result: MCF10A rerep, SW480 rerep, ELG1 repair inh)
CCOC(=O)c1ccc(N=C(CC)c2c(O)n(C)c(=O)n(C)c2=O)cc1	none
O=C(/C=C/c1ccc2c(c1)OCO2)c1c(O)n(CCC2=CCCCC2)c(=O)[nH]c1=O	MCF10A rerep 1.8µM, KB-V1 cytotox 7.3µM, KB-3-1 tox inconclusive
CC(C)CCC(=O)OC1CCC2C3CCC4=CC(=O)CC[C@]4(C)C3CC[C@]12C (some centres not stated)	MCF10A rerep inconclusive (no result: KB-V1 cytotox, ELG1 repair inh, KB-3-1 tox)
Cc1cc(C(=O)OCC(=O)Nc2cccc(F)c2)c(C)n1C1CC1	none
Cc1ccc(NC(=O)c2snnc2C)cc1Cl	KB-V1 cytotox 10µM, ELG1 repair inh inconclusive, KB-3-1 tox inconclusive
CN(Cc1ccccc1)C(=O)c1ccc(NC(=O)C2CCN(C(=O)OC(C)(C)C)CC2)cc1	ELG1 repair inh 10µM, KB-3-1 tox inconclusive
O=C(Cc1c(O)c2ccccc2oc1=O)c1ccc(F)cc1	KB-V1 cytotox inconclusive, ELG1 repair inh inconclusive
C[C@H](CO)N1C[C@H](C)[C@@H](CN(C)C(=O)NC2CCCCC2)Oc2c(NC(=O)Nc3ccc4c(c3)OCO4)cccc2C1=O	ELG1 repair inh 15µM
CC12CC[C@H]3[C@@H](CCC4(O)C[C@H](O)CCC34/C=N/NC(=O)c3ccccc3[N+](=O)[O-])C1(O)CCC2C1=CC(=O)OC1 (some centres not stated)	MCF10A rerep 16µM, KB-V1 cytotox inconclusive, KB-3-1 tox 9.2µM
CC12CCC3C4CCC(=O)C(O)=C4CCC3C1CCC2OC(=O)CCC1CCCC1 (configuration not stated)	none (no result: KB-V1 cytotox, ELG1 repair inh, KB-3-1 tox)
CSC1=NC(C)(C)CC2(C)Nc3ccccc3N12 (configuration not stated)	ELG1 repair inh inconclusive
CNCC(O)c1cc(OCc2ccccc2)c(OCc2ccccc2)cc1F (configuration not stated)	KB-V1 cytotox 18µM, KB-3-1 tox inconclusive (no result: ELG1 repair inh)
O=c1cc(O)c2ccccc2[nH]1	MCF10A rerep inconclusive, KB-V1 cytotox inconclusive
C[C@@H](Cc1ccc(O)cc1)NC[C@@H](O)c1cc(O)cc(O)c1	none (no result: KB-V1 cytotox, ELG1 repair inh, KB-3-1 tox)
Cc1ccc(C(=O)N[C@@H](C)CN2C3=NC[C@H](Cc4ccccc4)N3C[C@H]2Cc2ccc(O)cc2)cc1Br	MCF10A rerep inconclusive, SW480 rerep 13µM, KB-3-1 tox inconclusive
CN(C)C(=O)Oc1ccc[n+](C)c1	none
COCCOc1ccc(C(F)(F)F)cc1NC(=O)CN1C(=O)NC2(CCCc3ccccc32)C1=O (configuration not stated)	SW480 rerep inconclusive
CCOC(=O)[C@]12Cc3ccccc3[C@H]1N(C(C)C)C(=O)c1ccccc12	KB-3-1 tox 21µM (no result: MCF10A rerep, SW480 rerep, ELG1 repair inh)
CC(C)N1CCN(Cc2cccc([N+](=O)[O-])c2)CC1	SW480 rerep 1.8µM
O=C1c2ccccc2C(=O)N1SC1CCCCC1	MCF10A rerep inconclusive, SW480 rerep inconclusive, ELG1 repair inh inconclusive
COc1ccc(/C=C/C(=O)c2c(O)n(CCC3=CCCCC3)c(=O)[nH]c2=O)cc1	MCF10A rerep 7.3µM, KB-V1 cytotox 10µM, ELG1 repair inh inconclusive, KB-3-1 tox 21µM
C=Cc1cc(OC)c2c(c1)c(=O)oc1c2cc(OC)c2c(O)ccc(C3OC(C)C(O)C(C)(O)C3O)c21 (configuration not stated)	MCF10A rerep 3.7µM, KB-V1 cytotox 18µM, SW480 rerep 8.2µM, KB-3-1 tox inconclusive (no result: ELG1 repair inh)
CCOc1ccc(OCC)c(NC(=O)CN2CCN(c3ccc(C)cc3C)CC2)c1	MCF10A rerep inconclusive, ELG1 repair inh inconclusive
CN1CC(C(=O)c2ccccc2)C(c2ccccc2)C1 (configuration not stated)	none
C/C(=N\Nc1ccccc1)c1c(O)[nH]c(=O)[nH]c1=O	MCF10A rerep inconclusive, SW480 rerep 21µM, ELG1 repair inh 5.2µM, KB-3-1 tox inconclusive
Cc1ccc(N2C(=O)NC(=O)/C(=C\C=C\c3ccco3)C2=O)cc1C	MCF10A rerep 5.8µM, KB-V1 cytotox inconclusive, SW480 rerep inconclusive, ELG1 repair inh inconclusive, KB-3-1 tox inconclusive
CN1CCN(c2cccc3c2C(=O)c2ccccc2C3=O)CC1	KB-V1 cytotox 18µM, ELG1 repair inh inconclusive, KB-3-1 tox inconclusive
CCOc1ccc(S(=O)(=O)N2CCC(C(=O)NCc3cccnc3)CC2)cc1Cl	SW480 rerep inconclusive
CCCCn1c(=O)c(C(=O)Nc2ccccc2)c(O)c2ccccc21	KB-V1 cytotox 13µM
CC(=O)OC1CC(OC2C(O)CC(OC3C(O)CC(OC4CCC5(C)C(CCC6C5CC(O)C5(C)C(C7=CC(=O)OC7)CCC65O)C4)OC3C)OC2C)OC(C)C1OC1OC(CO)C(O)C(O)C1O (configuration not stated)	MCF10A rerep 0.18µM, KB-V1 cytotox 0.92µM!, SW480 rerep 1.8µM, KB-3-1 tox inconclusive (no result: ELG1 repair inh)
Cc1cc(S(=O)(=O)NC(C)C)ccc1OCC(=O)N1CCN(Cc2ccc3c(c2)OCO3)CC1	KB-V1 cytotox 2.6µM, KB-3-1 tox 16µM
